Drawing on ChEMBL document CHEMBL1961873, “Compounds: GSK PKIS; Assays: Nanosyn kinase panel” (2012), this text covers inhibition for four molecules.

The target in assay [1] is T1, Mitogen-activated protein kinase 12 (Homo sapiens) (UniProt P53778).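 Also: values are averaged p38gamma kinase inhibition readings, compounds tested at 1 µM.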
T1 sequence (whole entry): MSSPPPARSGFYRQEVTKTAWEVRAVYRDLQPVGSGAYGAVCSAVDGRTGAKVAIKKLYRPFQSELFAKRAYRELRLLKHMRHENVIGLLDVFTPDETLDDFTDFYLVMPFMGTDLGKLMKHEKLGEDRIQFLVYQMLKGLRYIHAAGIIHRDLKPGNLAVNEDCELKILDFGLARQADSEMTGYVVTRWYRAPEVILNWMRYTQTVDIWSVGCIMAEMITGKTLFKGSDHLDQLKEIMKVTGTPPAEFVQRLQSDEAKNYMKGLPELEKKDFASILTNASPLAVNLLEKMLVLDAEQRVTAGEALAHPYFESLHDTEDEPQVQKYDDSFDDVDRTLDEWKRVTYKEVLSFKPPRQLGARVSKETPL
To be noted: at 1 µM.

Assay [2] concerns the target SRSF protein kinase 1 (Homo sapiens) (UniProt Q96SB4). The note with it: at 0.1 µM.
The target is the same in assay [3]. The note with it: at 1 µM.
Assay [4] deals with Phosphatidylinositol 4,5-bisphosphate 3-kinase catalytic subunit alpha isoform (Homo sapiens) (UniProt P42336). The note with it: at 0.1 µM.
Chain of Phosphatidylinositol 4,5-bisphosphate 3-kinase catalytic subunit alpha isoform (Homo sapiens) (P42336 whole entry, canonical isoform): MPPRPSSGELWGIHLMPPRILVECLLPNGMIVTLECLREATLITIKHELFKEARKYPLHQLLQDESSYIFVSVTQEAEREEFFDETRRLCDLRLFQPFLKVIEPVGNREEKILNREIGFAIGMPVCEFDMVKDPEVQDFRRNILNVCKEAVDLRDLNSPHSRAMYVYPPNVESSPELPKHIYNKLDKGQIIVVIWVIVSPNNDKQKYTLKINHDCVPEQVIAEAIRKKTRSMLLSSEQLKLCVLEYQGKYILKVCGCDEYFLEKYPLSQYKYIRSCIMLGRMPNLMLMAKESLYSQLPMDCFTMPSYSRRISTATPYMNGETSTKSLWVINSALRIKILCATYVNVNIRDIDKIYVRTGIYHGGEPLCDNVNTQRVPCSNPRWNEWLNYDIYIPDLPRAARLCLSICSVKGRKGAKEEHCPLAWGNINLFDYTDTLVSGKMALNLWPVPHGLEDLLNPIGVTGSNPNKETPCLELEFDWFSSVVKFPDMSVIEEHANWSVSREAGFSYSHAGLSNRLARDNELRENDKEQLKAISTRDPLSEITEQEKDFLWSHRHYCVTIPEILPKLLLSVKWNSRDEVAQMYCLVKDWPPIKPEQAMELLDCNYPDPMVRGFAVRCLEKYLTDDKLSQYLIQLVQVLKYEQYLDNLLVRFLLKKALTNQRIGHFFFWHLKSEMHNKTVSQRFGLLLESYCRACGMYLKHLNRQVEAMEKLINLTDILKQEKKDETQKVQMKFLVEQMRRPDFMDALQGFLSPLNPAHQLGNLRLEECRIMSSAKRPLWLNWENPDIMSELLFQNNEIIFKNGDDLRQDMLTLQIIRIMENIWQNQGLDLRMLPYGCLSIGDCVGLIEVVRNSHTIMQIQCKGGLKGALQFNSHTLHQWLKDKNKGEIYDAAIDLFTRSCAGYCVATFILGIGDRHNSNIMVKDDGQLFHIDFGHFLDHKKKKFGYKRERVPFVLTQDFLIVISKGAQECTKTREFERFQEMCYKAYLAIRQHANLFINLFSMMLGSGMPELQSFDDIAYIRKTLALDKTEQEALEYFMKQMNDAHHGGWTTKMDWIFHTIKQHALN
For assay [5] the target is unchanged. The note with it: at 1 µM.
Assay [6] concerns the target T2, Phosphatidylinositol 4,5-bisphosphate 3-kinase catalytic subunit delta isoform (Homo sapiens) (UniProt O00329).
T2 sequence (whole entry): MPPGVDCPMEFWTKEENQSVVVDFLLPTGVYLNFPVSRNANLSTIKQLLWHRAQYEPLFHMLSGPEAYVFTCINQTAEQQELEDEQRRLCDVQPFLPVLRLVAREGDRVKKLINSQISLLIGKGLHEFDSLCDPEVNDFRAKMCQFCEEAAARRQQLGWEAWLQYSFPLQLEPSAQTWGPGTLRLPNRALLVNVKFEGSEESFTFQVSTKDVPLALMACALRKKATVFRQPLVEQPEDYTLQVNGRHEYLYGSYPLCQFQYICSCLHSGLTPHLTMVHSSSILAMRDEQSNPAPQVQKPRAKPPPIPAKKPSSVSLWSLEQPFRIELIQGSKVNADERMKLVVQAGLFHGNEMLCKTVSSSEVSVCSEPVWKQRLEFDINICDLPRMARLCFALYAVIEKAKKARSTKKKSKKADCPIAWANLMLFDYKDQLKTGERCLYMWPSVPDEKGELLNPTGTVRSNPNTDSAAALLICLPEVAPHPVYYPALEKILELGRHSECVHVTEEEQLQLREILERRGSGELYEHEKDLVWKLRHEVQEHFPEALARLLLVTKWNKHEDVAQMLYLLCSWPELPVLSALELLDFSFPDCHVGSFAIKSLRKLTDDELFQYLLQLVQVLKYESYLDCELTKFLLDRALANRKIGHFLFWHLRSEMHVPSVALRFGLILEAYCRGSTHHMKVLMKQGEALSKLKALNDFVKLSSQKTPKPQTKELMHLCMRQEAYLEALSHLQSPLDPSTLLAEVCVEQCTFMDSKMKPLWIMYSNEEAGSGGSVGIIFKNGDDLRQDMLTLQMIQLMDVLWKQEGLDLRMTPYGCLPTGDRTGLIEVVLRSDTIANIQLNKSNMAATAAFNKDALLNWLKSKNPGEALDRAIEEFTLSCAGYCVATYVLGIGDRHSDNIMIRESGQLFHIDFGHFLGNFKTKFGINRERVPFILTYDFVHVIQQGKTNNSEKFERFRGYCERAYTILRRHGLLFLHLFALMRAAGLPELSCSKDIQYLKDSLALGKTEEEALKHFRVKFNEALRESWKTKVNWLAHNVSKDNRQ
To be noted: at 0.1 µM.

The target of assay [7] is T2, Phosphatidylinositol 4,5-bisphosphate 3-kinase catalytic subunit delta isoform (Homo sapiens). The note with it: at 1 µM.
Assay [8] addresses Phosphatidylinositol 4-kinase beta (Homo sapiens) (UniProt Q9UBF8). The note with it: at 0.1 µM.
Assay [9] shares this target. The note with it: at 1 µM.
Assay [10] deals with Sphingosine kinase 1 (Homo sapiens) (UniProt Q9NYA1). To be noted: at 0.1 µM.
Chain of Sphingosine kinase 1 (Homo sapiens) (Q9NYA1 whole entry): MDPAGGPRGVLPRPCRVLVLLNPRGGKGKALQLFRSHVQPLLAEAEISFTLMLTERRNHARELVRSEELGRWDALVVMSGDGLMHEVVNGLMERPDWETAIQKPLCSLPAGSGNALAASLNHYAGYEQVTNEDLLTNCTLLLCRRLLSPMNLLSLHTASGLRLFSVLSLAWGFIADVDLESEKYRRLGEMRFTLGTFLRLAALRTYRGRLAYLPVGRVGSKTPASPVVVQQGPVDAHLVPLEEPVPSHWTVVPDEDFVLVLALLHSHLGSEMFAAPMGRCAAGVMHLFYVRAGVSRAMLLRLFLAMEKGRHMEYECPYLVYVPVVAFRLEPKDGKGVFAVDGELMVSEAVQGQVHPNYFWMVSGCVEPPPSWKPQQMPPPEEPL
Assay [11] shares this target. To be noted: at 1 µM.
Assay [12] deals with T3, Sphingosine kinase 2 (Homo sapiens) (UniProt Q9NRA0).
T3 sequence (whole entry): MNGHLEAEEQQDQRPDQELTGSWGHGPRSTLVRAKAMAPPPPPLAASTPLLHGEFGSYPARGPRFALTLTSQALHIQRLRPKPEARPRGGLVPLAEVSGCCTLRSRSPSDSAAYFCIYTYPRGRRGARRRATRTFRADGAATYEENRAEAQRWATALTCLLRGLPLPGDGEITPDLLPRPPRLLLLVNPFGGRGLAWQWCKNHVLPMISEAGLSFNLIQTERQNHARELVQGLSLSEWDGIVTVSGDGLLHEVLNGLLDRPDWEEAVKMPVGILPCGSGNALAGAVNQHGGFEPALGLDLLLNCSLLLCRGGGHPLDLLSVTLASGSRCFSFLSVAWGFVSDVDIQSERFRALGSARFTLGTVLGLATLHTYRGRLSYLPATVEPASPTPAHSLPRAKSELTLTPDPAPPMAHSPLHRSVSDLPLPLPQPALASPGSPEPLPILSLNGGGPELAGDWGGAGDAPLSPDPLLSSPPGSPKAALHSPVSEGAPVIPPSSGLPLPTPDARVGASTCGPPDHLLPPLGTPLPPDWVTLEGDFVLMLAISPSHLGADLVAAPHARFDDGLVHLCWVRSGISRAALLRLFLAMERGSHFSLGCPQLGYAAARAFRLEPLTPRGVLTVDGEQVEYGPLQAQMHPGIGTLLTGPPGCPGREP
To be noted: at 0.1 µM.

In assay [13] the target is T3, Sphingosine kinase 2 (Homo sapiens). To be noted: at 1 µM.
Assay [14] deals with Casein kinase II subunit alpha (Homo sapiens) (UniProt P68400). To be noted: at 0.1 µM.
Chain of Casein kinase II subunit alpha (Homo sapiens) (P68400 whole entry, looked up): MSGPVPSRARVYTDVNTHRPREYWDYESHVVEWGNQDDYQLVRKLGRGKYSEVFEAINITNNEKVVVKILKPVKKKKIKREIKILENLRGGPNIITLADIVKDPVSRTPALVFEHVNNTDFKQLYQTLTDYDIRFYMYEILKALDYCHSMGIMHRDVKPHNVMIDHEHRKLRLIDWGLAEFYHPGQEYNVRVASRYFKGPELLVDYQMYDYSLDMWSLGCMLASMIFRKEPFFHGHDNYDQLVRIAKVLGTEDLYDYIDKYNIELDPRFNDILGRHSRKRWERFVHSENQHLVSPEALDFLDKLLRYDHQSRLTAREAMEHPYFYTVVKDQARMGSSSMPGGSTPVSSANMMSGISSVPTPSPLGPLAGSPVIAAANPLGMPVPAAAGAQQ
Assay [15] has the same target. To be noted: at 1 µM.
The target of assay [16] is T4, Inhibitor of nuclear factor kappa-B kinase subunit alpha (Homo sapiens) (UniProt O15111).
T4 sequence (whole entry): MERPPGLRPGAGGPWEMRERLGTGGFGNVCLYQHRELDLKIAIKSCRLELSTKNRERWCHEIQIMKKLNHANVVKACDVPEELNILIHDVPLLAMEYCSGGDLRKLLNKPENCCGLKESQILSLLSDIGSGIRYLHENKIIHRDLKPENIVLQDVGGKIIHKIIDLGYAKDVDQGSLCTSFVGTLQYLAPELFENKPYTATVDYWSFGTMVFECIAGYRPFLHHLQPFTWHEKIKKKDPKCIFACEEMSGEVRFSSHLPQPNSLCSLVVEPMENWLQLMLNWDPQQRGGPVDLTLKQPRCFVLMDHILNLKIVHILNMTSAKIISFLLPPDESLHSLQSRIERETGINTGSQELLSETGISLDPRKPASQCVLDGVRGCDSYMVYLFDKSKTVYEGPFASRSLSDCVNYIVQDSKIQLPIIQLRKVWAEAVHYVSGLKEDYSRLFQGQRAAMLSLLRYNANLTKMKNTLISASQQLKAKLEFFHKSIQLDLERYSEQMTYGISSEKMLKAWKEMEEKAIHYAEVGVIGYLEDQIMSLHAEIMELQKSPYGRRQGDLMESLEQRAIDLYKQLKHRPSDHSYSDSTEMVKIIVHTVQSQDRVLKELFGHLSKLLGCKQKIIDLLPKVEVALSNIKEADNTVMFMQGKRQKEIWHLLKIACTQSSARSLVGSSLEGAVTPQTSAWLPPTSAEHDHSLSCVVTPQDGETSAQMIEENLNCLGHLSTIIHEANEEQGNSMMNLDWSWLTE
To be noted: at 0.1 µM.

Assay [17] addresses T4, Inhibitor of nuclear factor kappa-B kinase subunit alpha (Homo sapiens). To be noted: at 1 µM.
Assay [18] concerns the target T5, Inhibitor of nuclear factor kappa-B kinase subunit beta (Homo sapiens) (UniProt O14920).
T5 sequence (whole entry): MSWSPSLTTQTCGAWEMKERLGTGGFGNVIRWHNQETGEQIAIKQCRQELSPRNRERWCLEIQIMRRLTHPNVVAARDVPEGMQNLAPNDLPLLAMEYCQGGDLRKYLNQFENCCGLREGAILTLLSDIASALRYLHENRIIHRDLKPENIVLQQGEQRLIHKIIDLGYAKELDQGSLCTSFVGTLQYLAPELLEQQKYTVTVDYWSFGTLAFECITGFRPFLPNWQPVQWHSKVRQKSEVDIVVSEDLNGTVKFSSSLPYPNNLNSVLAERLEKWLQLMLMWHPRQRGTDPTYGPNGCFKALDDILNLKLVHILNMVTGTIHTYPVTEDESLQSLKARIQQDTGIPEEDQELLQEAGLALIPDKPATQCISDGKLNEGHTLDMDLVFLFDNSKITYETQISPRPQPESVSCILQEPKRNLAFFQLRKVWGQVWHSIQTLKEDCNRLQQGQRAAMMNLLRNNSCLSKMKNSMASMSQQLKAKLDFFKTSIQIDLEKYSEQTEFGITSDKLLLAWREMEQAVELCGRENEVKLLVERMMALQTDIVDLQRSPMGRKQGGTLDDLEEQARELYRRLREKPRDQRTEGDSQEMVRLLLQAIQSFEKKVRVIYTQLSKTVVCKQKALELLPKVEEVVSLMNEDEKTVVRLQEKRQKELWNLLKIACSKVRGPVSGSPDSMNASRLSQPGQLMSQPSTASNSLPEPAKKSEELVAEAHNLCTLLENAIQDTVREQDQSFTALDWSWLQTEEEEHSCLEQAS
To be noted: at 0.1 µM.

In assay [19] the target is T5, Inhibitor of nuclear factor kappa-B kinase subunit beta (Homo sapiens). To be noted: at 1 µM.
Assay [20] has as its target T6, Inhibitor of nuclear factor kappa-B kinase subunit epsilon (Homo sapiens) (UniProt Q14164).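 Also: mean inhibition of IKKε reported, from the GSK PKIS dataset.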
T6 sequence (whole entry): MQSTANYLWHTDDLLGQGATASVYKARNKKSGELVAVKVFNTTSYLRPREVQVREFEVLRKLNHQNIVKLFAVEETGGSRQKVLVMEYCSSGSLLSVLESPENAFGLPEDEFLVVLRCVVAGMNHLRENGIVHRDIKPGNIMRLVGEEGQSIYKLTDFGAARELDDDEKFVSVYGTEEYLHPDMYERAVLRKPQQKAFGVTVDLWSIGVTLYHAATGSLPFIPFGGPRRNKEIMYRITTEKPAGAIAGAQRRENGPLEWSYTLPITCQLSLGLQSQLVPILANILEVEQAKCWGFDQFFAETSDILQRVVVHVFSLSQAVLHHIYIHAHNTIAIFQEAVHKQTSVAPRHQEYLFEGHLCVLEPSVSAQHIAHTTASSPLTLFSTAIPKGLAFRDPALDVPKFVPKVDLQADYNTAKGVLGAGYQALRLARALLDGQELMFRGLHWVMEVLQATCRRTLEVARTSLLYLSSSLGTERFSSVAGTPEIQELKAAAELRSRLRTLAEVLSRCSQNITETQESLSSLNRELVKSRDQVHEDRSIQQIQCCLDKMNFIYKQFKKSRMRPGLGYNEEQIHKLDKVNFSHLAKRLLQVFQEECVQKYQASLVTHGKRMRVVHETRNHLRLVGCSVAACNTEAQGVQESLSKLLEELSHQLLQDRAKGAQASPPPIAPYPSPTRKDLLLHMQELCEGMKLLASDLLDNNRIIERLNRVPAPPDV
To be noted: at 0.1 µM.

Chain of Phosphatidylinositol 4-kinase beta (Homo sapiens) (Q9UBF8 2-816 limits assumed): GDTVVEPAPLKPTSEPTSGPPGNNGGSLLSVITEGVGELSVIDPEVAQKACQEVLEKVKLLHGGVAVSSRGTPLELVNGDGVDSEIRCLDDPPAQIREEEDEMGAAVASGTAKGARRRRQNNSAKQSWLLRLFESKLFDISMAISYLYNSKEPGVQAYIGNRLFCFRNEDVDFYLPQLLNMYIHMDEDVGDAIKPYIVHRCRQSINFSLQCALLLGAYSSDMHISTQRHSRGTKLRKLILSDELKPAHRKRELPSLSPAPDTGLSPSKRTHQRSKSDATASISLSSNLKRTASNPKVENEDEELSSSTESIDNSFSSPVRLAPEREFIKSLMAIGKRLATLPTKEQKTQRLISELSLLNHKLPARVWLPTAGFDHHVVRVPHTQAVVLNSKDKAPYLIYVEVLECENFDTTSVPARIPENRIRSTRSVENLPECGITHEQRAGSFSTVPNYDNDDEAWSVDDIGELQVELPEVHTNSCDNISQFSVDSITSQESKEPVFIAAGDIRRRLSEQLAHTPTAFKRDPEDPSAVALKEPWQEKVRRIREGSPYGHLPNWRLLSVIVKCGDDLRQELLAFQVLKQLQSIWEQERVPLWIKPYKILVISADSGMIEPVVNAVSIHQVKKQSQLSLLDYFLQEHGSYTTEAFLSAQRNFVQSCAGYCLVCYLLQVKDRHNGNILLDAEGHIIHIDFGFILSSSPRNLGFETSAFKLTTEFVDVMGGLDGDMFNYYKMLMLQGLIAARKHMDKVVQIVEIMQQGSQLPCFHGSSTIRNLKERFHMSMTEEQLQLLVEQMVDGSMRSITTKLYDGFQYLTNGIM
Chain of SRSF protein kinase 1 (Homo sapiens) (Q96SB4 whole entry): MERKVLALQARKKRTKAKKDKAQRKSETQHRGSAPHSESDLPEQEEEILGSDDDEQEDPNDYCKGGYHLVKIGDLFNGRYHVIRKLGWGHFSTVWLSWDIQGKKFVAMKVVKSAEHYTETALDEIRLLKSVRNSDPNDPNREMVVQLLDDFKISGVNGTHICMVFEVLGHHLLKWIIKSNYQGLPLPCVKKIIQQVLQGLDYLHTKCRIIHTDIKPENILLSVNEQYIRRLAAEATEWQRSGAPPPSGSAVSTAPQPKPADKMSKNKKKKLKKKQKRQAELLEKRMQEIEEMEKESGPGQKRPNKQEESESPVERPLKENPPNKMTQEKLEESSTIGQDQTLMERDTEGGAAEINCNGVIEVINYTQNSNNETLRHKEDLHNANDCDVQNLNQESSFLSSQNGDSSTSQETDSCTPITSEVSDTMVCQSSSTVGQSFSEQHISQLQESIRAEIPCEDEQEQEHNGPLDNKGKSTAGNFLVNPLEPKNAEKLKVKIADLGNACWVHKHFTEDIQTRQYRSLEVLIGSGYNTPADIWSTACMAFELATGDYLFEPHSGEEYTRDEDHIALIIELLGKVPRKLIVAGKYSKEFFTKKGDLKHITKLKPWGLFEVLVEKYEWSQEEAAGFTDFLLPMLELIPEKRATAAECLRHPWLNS

What is called inhibition is the drop in the measured response relative to a control, in per cent. `NS(=O)(=O)c1ccc(N/N=C2\C(=O)Nc3ccc(C(=O)NCCc4c[nH]cn4)cc32)cc1`: the inhibition in assay [1] was 2.64%; in [2], -1.35%; in assay [3], -0.63%; in assay [4] it was 2.2%; in [5], 4.76%; in assay [6], 1.71%. Moreover, the inhibition is 2.03% in [7]; -6.38% in [8]; -1.44% in assay [9]; -1.35% in assay [10]; -1.01% in [11]; 1.57% in [12]. In addition, the inhibition in assay [13] was found to be 0.18%; in assay [14], 6.03%; in [15], 18.6%; in assay [16], 10.2%; in [17], 13%; in assay [18] it was 4.11%. Also, the inhibition was 3.92% in assay [19] and 7.82% in [20].

For the molecule `CCn1c(-c2nonc2N)nc2cncc(C(=O)N3CCNCC3)c21`, the inhibition is 5.97% in assay [1]; -1.32% in assay [2]; -1.85% in assay [3]; 5.78% in assay [4]; 5.67% in assay [5]; 1.16% in assay [6]. For the same molecule, the inhibition was 2.58% in assay [7]; -4.56% in [8]; -1.49% in assay [10]; -1.31% in assay [11]; 2.81% in assay [12]; 0.77% in assay [13]. Also, the inhibition in assay [14] came to 4.04%; in assay [15], 2.82%; in assay [16], 1.05%; in assay [17] it was 5.47%; in assay [18], 6.46%; in assay [19], 8.59%. For the same molecule, in assay [20], the inhibition is 12.2%.

As to `COc1ccc(-c2coc3ncnc(N)c23)cc1`, the inhibition is 2.95% in assay [1]; -2.53% in assay [2]; -4.3% in assay [3]; 3.88% in [4]; 8.12% in assay [5]; 2.89% in assay [6]. Further, the inhibition was 11.6% in assay [7]; 2.15% in assay [8]; -0.74% in assay [9]; -2.41% in assay [10]; 2.86% in assay [11]; 1.04% in assay [12]. Besides, the inhibition in [13] was -0.88%; in assay [14], 4.06%; in assay [15], -2.3%; in [16] it was 4.01%; in assay [17], -4.53%; in assay [18] it was 10.3%. Moreover, the inhibition in assay [19] was 9.84%; in assay [20], 5.67%.

Take `CS(=O)(=O)CCNCc1ccc(-c2ccc3ncnc(Nc4ccc(OCc5cccc(F)c5)c(C(F)(F)F)c4)c3c2)o1`: the inhibition was 3.16% in assay [1]; -1.9% in [2]; -0.25% in assay [3]; 3.86% in assay [4]; 7.14% in assay [5]; 2.85% in assay [6]. Moreover, the inhibition was 7.89% in [7]; -2.15% in assay [9]; -0.87% in assay [10]; -2.4% in [11]; 0.03% in assay [12]; 0.79% in assay [13]. For the same molecule, the inhibition was 3.22% in assay [14]; 5.65% in [15]; 7.6% in [16]; 5.45% in assay [17]; 5.87% in assay [18]; 5.15% in assay [19]. Moreover, in assay [20], the inhibition amounted to 5.42%.
